Data on 24 molecules can be found in PubChem BioAssay (Tox21).

Records with an inconclusive call do not appear. Unmarked numbers belong to inactive results. Calls of active or inactive are those of the source. Unless noted, the call rests on the fitted dose curve; in most records, active means well fitted curve in the direction sought with a large enough effect in the repeat runs; inconclusive means weak or mixed curves; inactive means no such curve, though single readings can be large; an effect the other way counts as inactive or inconclusive.

A short description of assay [1]: qHTS assay to identify aromatase inhibitors - cell viability counter screen (AID 743084).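 Further: cells stimulated with testosterone during compound exposure; nearly all actives have a fitted effect of over 55% in size.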 Background: Quantitative high-throughput screening tests each substance at several concentrations.
In assay [2] the target is Aryl hydrocarbon receptor (Homo sapiens) (UniProt P35869). Put plainly: qHTS assay to identify small molecule that activate the aryl hydrocarbon receptor (AhR) signaling pathway (AID 743085). Further: nearly all actives have a fitted effect of over 15% in size. Further: potency means the concentration at half of the fitted maximal effect.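 On activation: HG2L7.5c1 human HepG2 liver cells with stably integrated DRE-driven firefly reporter; series mostly up to about 70 µM.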 In short, it runs like this: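 AhR agonist activity is inferred from enhanced light output of a DRE-controlled firefly luciferase reporter in HepG2 cells, measured with ONE-Glo following 24 h treatment at 37C.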
Aryl hydrocarbon receptor (Homo sapiens), sequence (P35869 whole entry, looked up): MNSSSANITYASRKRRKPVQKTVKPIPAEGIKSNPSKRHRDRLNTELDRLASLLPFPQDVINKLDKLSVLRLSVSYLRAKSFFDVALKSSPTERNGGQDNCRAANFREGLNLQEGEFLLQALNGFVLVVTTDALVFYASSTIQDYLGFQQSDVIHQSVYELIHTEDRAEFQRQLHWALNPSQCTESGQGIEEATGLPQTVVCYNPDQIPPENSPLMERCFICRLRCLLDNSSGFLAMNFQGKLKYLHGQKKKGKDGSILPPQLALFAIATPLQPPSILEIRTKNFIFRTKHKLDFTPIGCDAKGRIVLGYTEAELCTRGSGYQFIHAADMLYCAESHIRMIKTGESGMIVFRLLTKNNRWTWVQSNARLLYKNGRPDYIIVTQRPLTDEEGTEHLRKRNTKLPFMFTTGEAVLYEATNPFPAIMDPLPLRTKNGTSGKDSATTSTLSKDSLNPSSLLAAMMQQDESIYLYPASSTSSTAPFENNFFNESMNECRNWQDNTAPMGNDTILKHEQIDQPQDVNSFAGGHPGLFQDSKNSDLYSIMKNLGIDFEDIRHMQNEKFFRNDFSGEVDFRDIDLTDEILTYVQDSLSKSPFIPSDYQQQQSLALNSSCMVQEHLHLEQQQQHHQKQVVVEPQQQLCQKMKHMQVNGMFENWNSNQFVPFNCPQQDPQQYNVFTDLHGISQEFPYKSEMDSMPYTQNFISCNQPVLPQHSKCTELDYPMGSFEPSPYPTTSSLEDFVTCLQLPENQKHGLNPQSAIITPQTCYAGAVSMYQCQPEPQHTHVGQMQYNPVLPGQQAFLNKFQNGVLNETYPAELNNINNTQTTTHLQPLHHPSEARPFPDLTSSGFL

Assay [3] in a line: qHTS assay to identify small molecule that activate the aryl hydrocarbon receptor (AhR) signaling pathway - cell viability counter screen (AID 743086).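 Further: HepG2 liver cells carrying the AhR DRE luciferase reporter; series mostly up to about 70 µM; nearly all actives have a fitted effect of over 45% in size.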 Put shortly: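 HepG2-AhR-luc (HG2L7.5c1) cells, 4000/well, treated 24 h at 37 C with compound; viability measured as CellTiter-Fluor fluorescence after 30 min in the same wells as the luciferase read.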
The target of assay [4] is Peroxisome proliferator-activated receptor gamma (Homo sapiens) (UniProt P37231). Put plainly: qHTS assay to identify small molecule agonists of the peroxisome proliferator-activated receptor gamma (PPARg) signaling pathway (AID 743094; active means well fitted activation curve with a large enough effect in the signal ratio in the repeat runs, not every such curve was filed as active; the % refers to the signal ratio). Put shortly: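 Beta-lactamase FRET fluorescence was the read-out after a 1 h room-temperature substrate step, following 17 h compound treatment at 37C of HEK293H cells expressing a UAS-driven bla reporter responsive to PPARg.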
Peroxisome proliferator-activated receptor gamma (Homo sapiens), sequence (P37231 whole entry, looked up): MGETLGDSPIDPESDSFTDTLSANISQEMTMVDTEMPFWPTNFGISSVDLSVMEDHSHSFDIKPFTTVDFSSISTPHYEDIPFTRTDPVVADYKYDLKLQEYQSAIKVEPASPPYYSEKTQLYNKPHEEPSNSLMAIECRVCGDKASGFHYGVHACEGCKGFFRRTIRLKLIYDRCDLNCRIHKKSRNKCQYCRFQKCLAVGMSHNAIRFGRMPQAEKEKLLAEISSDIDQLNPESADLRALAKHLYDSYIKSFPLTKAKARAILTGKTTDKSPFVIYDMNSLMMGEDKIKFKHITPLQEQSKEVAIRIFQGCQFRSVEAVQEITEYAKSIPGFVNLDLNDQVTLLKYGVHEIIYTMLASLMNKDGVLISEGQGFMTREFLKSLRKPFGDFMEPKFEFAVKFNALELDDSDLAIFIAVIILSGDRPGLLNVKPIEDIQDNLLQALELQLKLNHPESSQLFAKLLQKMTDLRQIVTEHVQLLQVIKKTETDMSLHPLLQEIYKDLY

Assay [5] shares this target. Description: qHTS assay to identify small molecule antagonists of the peroxisome proliferator-activated receptor gamma (PPARg) signaling pathway (AID 743191; calls by dose curve; further: nearly all actives have a fitted effect of over 30% in size; further: potency means the concentration at half of the fitted maximal effect). Put shortly: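 GeneBLAzer PPARg UAS-bla HEK293H cells, 5 h post-plating, exposed to compounds 17 h at 37C. LiveBLAzer B/G FRET substrate added for 1 h at room temperature; beta-lactamase reporter read by fluorescence intensity.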

Assay [6] is described as follows: qHTS assay to identify small molecule antagonists of the peroxisome proliferator-activated receptor gamma (PPARg) signaling pathway - cell viability counter screen (AID 743194). Further: nearly all actives have a fitted effect of over 55% in size. In short, it runs like this: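 Cytotoxicity counter screen in PPARg-bla HEK293H cells, same wells as reporter assay. Compounds plus 50 nM rosiglitazone (final) for 17 h at 37 C, then viability read by CellTiter-Glo luminescence.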

Assay [7] can be described thus: qHTS assay for small molecule agonists of the antioxidant response element (ARE) signaling pathway (AID 743202; active means well fitted activation curve with a large enough effect in the signal ratio in the repeat runs, not every such curve was filed as active; the % refers to the signal ratio). Put shortly: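 ARE-bla HepG2 cells (beta-lactamase reporter under the antioxidant response element), plated 5 hours, then exposed to compounds 16 hours at 37 C. LiveBLAzer B/G FRET substrate added for 2 hours at room temperature; fluorescence intensity read.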

Assay [8] can be described thus: qHTS assay for small molecule agonists of the antioxidant response element (ARE) signaling pathway - cell viability counter screen (AID 743203; calls by dose curve; further: nearly all actives have a fitted effect of over 55% in size). Put shortly: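 HepG2 cells carrying ARE-driven beta-lactamase; 2,000 cells/well; 5 hrs plating; compound pinned from DMSO; 16 hrs 37C/5% CO2; CellTiter-Glo added; 30 min RT; luminescence.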
Assay [9] in a line: qHTS assay for small molecule activators of the heat shock response signaling pathway - cell viability counter screen (AID 743209). Further: nearly all actives have a fitted effect of over 50% in size. In short, it runs like this:
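Luminescence from CellTiter-Glo, added after the beta-lactamase FRET read, gave the viability signal. Cells were HSE-bla HeLa treated with DMSO-dissolved compounds for 5 h at 37 C following overnight plating.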

The nature of assay [10]: qHTS assay for small molecule activators of the heat shock response signaling pathway (AID 743210; active means well fitted activation curve with a large enough effect in the signal ratio in the repeat runs, with a control signal flat, not every such curve was filed as active; the % refers to the signal ratio; further: series mostly up to about 63 µM). Put shortly:
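HSE-bla HeLa cells (beta-lactamase reporter under heat shock response elements), plated overnight, then exposed to compounds 5 h at 37 C; LiveBLAzer B/G FRET substrate added, 2.5 h at room temperature, fluorescence intensity read.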
On the % scale 0 is the no-effect control and ±100 the full control effect.

In the case of `CCN(CC)CCOC(=O)C(Cc1cccc2ccccc12)CC1CCCO1` (centres undefined), the Potency result in assay [1], in assay [2], in assay [3], in assay [4], in assay [5] and in assay [6] was “inactive” each time. Moreover, the Potency entry in assay [7], in assay [8], in assay [9] and in [10] was “inactive” in each case.
On to `C[C@H](CCC(=O)O)[C@H]1CC[C@H]2[C@@H]3CC[C@@H]4C[C@H](O)CC[C@]4(C)[C@H]3C[C@H](O)[C@]12C`, for which the Potency entry in assay [1], in assay [2], in [3], in assay [4], in [5] and in [8] was “inactive” in each case. In assay [10], the Potency result is “inactive”.
On to `CN(C)CCN(Cc1ccccc1)c1ccccn1`, for which the Potency entry in assay [1], in assay [2], in [3], in [4], in assay [6] and in assay [7] was “inactive” each time. For the same molecule, the Potency entry in assay [8], in [9] and in assay [10] was “inactive” in each case.
Take `COC(=O)c1ccc(I)cc1S(=O)(=O)NC(=O)Nc1nc(C)nc(OC)n1`: the Potency entry in assay [1], in assay [2], in assay [3], in assay [4], in assay [6] and in [7] was “inactive” each time. The Potency result in [8], in [9] and in assay [10] was “inactive” each time.
As for `O=C1c2ccccc2S(=O)(=O)N1CCCCN1CCN(c2ncccn2)CC1`, the Potency result in assay [1], in [2], in assay [3], in assay [4], in assay [5] and in [6] was “inactive” each time. In addition, the Potency entry in assay [7], in assay [8], in assay [9] and in assay [10] was “inactive” in each case.
Take `OC(CN1CCC(Cc2ccc(F)cc2)CC1)c1ccc(Cl)cc1` (centres undefined): the Potency entry in [1], in assay [2], in assay [3], in [4], in [5] and in assay [6] was “inactive” each time. For the same molecule, in assay [9], the Potency entry was “inactive”.
With `O=C1C(O)=C(O)C(=O)C(O)=C1O`, the Potency entry in assay [1], in [2], in [3], in assay [4], in assay [5] and in [6] was “inactive” each time. Further, the Potency result in assay [7], in assay [8], in assay [9] and in assay [10] was “inactive” throughout.
Consider `C/C(=C(\CCOP(=O)(O)O)SC(=O)c1ccccc1)N(C=O)Cc1cnc(C)nc1N`, for which the Potency entry in assay [1], in assay [2], in assay [3] and in assay [4] was “inactive” in each case. Moreover, the activity change, negative = cytotoxicity is 4.9% [at 5.95 µM] in assay [6] and -16.4% [at 5.95 µM] in assay [9]. Moreover, the activation is 14.1% [at 8.36 µM] in [7] and 1.29% [at 5.95 µM] in [10]. Further, the viability change, negative = cytotoxic in [8] was 8.52% [at 8.36 µM].
As for `C=C(C)C(=O)OCC`, the Potency result in [1], in assay [2], in assay [3], in assay [4], in assay [5] and in [6] was “inactive” throughout. Also, the Potency entry in [7], in [8], in assay [9] and in assay [10] was “inactive” in each case.
Regarding `Nc1cccc([N+](=O)[O-])c1`, the Potency result in [1], in assay [2], in assay [3], in assay [4], in assay [5] and in [6] was “inactive” in each case. For the same molecule, the Potency entry in [7], in [8] and in assay [10] was “inactive” throughout.
`CC(COCCO)OCCO` (centres undefined): the Potency result in [1], in [2], in assay [3], in assay [4], in assay [5] and in assay [6] was “inactive” each time. Moreover, the Potency entry in assay [8], in assay [9] and in [10] was “inactive” throughout.
Regarding `CN(C)c1ccc(CCO)cc1`, the Potency result in assay [1], in assay [2], in assay [3], in assay [4], in assay [5] and in assay [6] was “inactive” in each case. The Potency result in assay [7], in [8], in assay [9] and in assay [10] was “inactive” each time.
For `O=C(O)CNCC(=O)O`, the figures for the activity change, negative = cytotoxicity in [1], in assay [6] and in assay [9] were -0.604% [at 8.47 µM], 0.536% [at 5.95 µM] and 4.62% [at 5.95 µM], respectively. Also, the activation in [2] is 1.31% [at 8.47 µM]; in [4] it was 0.605% [at 7.08 µM]; in assay [7], -1.79% [at 8.36 µM]; in assay [10] it was -0.342% [at 5.95 µM]. For the same molecule, the viability change, negative = cytotoxic in [3] is -0.209% [at 8.47 µM]; in assay [8] it was 1.43% [at 8.36 µM].
Consider `CC(=O)NO`, for which the Potency result in [1], in [2], in assay [3], in [4], in assay [5] and in [6] was “inactive” each time. Besides, the Potency result in assay [7], in assay [8], in assay [9] and in assay [10] was “inactive” in each case.
For `Cc1cccc(C)c1NC(=O)CN(CC(=O)O)CC(=O)O`, the Potency result in assay [1], in assay [2], in assay [3], in assay [4], in [5] and in assay [6] was “inactive” in each case. The Potency entry in [7], in assay [8], in assay [9] and in assay [10] was “inactive” each time.
Take `CCCCCCCCCCO[C@@H]1O[C@H](CO)[C@@H](O)[C@H](O)[C@H]1O`: the Potency entry in assay [1], in assay [2], in assay [3], in [4], in [5] and in [6] was “inactive” each time. The Potency entry in [8], in assay [9] and in [10] was “inactive” throughout.
With `CNC(=O)CN(CCN(CCN(CC(=O)[O-])CC(=O)NC)CC(=O)[O-])CC(=O)[O-].O.[Gd+3]`, the Potency result in assay [1], in assay [2], in assay [3], in [4], in assay [6] and in assay [7] was “inactive” each time. Besides, the Potency result in assay [8] and in assay [9] was “inactive” in each case.
For the molecule `CCOC(=O)NCCOc1ccc(Oc2ccccc2)cc1`, the Potency result in assay [1], in assay [2], in assay [3], in [4], in [8] and in assay [9] was “inactive” in each case. Moreover, the Potency result in assay [10] was “inactive”. Also, the Potency in assay [5] is 38.9 µM (active).
For `Cc1c(N)cccc1[N+](=O)[O-]`, the Potency entry in [1], in assay [2], in assay [3], in assay [4], in [5] and in [6] was “inactive” in each case. Also, the Potency result in [7], in assay [8], in assay [9] and in [10] was “inactive” each time.
As for `CC1CCC(=O)C1=O` (centres undefined), the Potency result in assay [1], in assay [2], in [3], in assay [4], in assay [5] and in assay [6] was “inactive” each time. For the same molecule, the Potency result in [7], in assay [8], in assay [9] and in assay [10] was “inactive” in each case.
`CC[N+]1(CC)CCC(=C(c2ccccc2)c2ccccc2)C1C` (centres undefined): the Potency entry in assay [1], in assay [2], in assay [3], in [4], in [5] and in [6] was “inactive” each time. For the same molecule, the Potency entry in assay [7], in [8], in assay [9] and in assay [10] was “inactive” each time.
As for `CCOCC(O)COc1ccc(NC(=O)CC[S+](C)C)cc1` (centres undefined), the Potency result in assay [1], in assay [3], in assay [4], in assay [5], in [6] and in assay [7] was “inactive” throughout. The Potency result in [8] and in [9] was “inactive” in each case. Further, the Potency in assay [2] was 5.31 µM (active).
Take `O=C(O)c1ccccc1Cl`: the Potency result in [1], in [2], in assay [3], in [4], in assay [6] and in assay [7] was “inactive” in each case. The Potency entry in assay [8], in assay [9] and in [10] was “inactive” throughout.
On to `CC(=O)c1ccc2c(c1)N(CCCN1CCC(CCO)CC1)c1ccccc1S2`, for which the Potency result in assay [1], in [2], in [3], in [4], in [5] and in [6] was “inactive” each time. In addition, the Potency result in assay [7] and in assay [10] was “inactive” each time.
